Test results taken from PubChem BioAssay AID1220 (Sanford-Burnham Center for Chemical Genomics, 2008).
Among all 190,000 compounds or so, about 1,300 (0.68%) were called active. For the sample, actives were picked, then their nearest neighbours and some compounds at random. A number with no mark means an inactive call. Cut-off read from the data, not from the text of the source: active = inhibition above about 50%; inactive = the rest.

Molecular target: Mannose-6-phosphate isomerase (Homo sapiens) (UniProt P34949)
Test: MPI inhibition at elevated mannose 6-phosphate – biochemical, fluorescence intensity, high mannose 6-phosphate, primary screen (AID 1220)
Conditions: recombinant PMI enzyme, coupled fluorescence intensity; at 20 µM; hits give high values

Chain of Mannose-6-phosphate isomerase (Homo sapiens) (P34949 whole entry, looked up): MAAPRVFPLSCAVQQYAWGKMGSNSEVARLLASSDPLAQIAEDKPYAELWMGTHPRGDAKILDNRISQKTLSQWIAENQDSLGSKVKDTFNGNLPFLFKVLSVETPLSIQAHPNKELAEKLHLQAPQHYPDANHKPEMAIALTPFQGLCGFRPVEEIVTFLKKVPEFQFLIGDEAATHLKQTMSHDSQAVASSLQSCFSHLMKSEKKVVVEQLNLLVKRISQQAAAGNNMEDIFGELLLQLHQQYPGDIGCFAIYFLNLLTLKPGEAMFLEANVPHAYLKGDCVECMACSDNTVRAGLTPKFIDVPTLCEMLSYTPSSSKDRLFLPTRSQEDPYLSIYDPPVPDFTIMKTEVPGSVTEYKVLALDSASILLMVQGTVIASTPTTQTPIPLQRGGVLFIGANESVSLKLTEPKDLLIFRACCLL

Row | Structure (SMILES) | inhibition
1 | O=S(=O)(c1ccc(Cl)cc1)N1CCN(c2ccc(N3CCOCC3)nn2)CC1 | -2.7%
2 | CN(C)C=Nc1ccc2nn(-c3ccccc3)nc2c1 | 60.2% (active)
3 | COc1ccc(NC(=O)CCC(=O)OCc2ccc(C(=O)Oc3ccc(Cl)cc3)cc2)cc1 | -5.2%
4 | CC(On1c(-c2ccccc2)nc2ccc(Cl)cc21)C(=O)O (centres undefined) | -10.3%
5 | COc1ccc(NC(=O)C(c2cc3c(cc2[N+](=O)[O-])OCO3)N(C)c2ccccc2)cc1 (centres undefined) | 43.1%
6 | CCOC(=O)c1c(N/N=C/c2ccncc2)n[nH]c1C | -0.3%
7 | Cc1coc2c1c(C)cc1oc(=O)c(Cc3ccccc3)c(C)c12 | -11.6%
8 | O=C(NC(c1ccccc1)c1cc(Cl)c2cccnc2c1O)c1cccnc1 (centres undefined) | 23.4%
9 | COC(=O)c1cccc(NC(=S)N2CCCCC2)c1 | -3.2%
10 | O=C1OC(Nc2cc(Br)cc3cccnc23)c2ccccc21 (centres undefined) | 50.7% (active)
11 | CC1(C)CC(=O)/C(=C(\O)c2ccccc2)C(=NCCc2ccccc2)C1 | -2.6%
12 | Cc1ccc(C(=O)Nc2ccc(C(=O)N3CCCCC3C)cc2)cc1 (centres undefined) | 1%
13 | O=C(Cn1ccccc1=O)c1ccc(Cl)cc1 | -5.5%
14 | COc1ccc(/C=C2\CC/C(=C\c3ccc(OC)c(OC)c3)C2=O)cc1OC | 20.6%
15 | C=CCn1c(SCC(=O)Nc2cccc3ccccc23)nc(O)c(CC)c1=O | -3.4%
16 | COC(=O)C1=C(C)NC(C)=C([N+](=O)[O-])C1c1ccccc1C(F)(F)F (centres undefined) | -0.9%
17 | O=C(O)C1C2CCC(O2)C1C(=O)Nc1cccc(F)c1 (centres undefined) | -3.7%
18 | COC(=O)CCSc1cc(NCCOC(C)=O)c([N+](=O)[O-])c2nonc12 | 43.1%
19 | O=C1c2ccccc2C(=O)c2cc(S(=O)(=O)Nc3ccccc3)ccc21 | 60.3% (active)
20 | CC(=O)Nc1cc(C(C)C)c(O)c(C(C)C)c1 | 6.7%
21 | O=C(CSc1ncccc1C(=O)O)c1ccccc1 | -60.9%
22 | CCOC(=O)C1=C(CSc2nc(CC)c(C)cc2C#N)OC(N)=C(C#N)C1c1ccc(OC)cc1 (centres undefined) | 52.3% (active)
23 | O=C(NCCc1ccc(Cl)cc1)c1cnc2n(c1=O)CCS2 | 4.8%
24 | COc1ccc(N2CC(NC(=O)Nc3ccccc3)CC2=O)cc1 (centres undefined) | -16.3%
25 | O=C(Cn1nc(CNc2ccc(Cl)cc2)[n+]2c1CCCCC2)c1ccc(Br)cc1 | 9.2%

Row | Structure (SMILES) | inhibition
26 | CCC(=O)Nc1cc(Cl)ccc1C(=O)O | -13.8%
27 | CCc1nnc(N/N=C/c2ccc(-c3ccc([N+](=O)[O-])cc3)o2)n1N | 41.3%
28 | Brc1ccc2[nH]ncc2c1 | -2.5%
29 | Cc1ccc(NC(=O)c2ccc(-n3cccn3)nc2)cc1 | 51.4% (active)
30 | COc1ccc(N/C(C)=C/C(=S)Nc2ccccc2)cc1 | 50.1% (active)
31 | O=C(Nc1c(F)cc(F)cc1Br)C1CCCO1 (centres undefined) | 15.5%
32 | Cc1onc(-c2c(Cl)cccc2Cl)c1C(=O)NCCCN1CCOCC1 | -0.3%
33 | CC(C)(C)NC(=O)NC(=O)CN1CCN(c2ccccc2)CC1 | -4.3%
34 | CC(C)(C)NS(=O)(=O)c1ccc(OCC(=O)NCCC2=CCCCC2)cc1 | 1.2%
35 | CCOC(=O)N1CCN(S(=O)(=O)c2ccc(C(=O)NNc3nc4c(C)cccc4s3)cc2)CC1 | 1.7%
36 | N#Cc1c2c(c(NCc3cccnc3)n3c1nc1ccccc13)CCC2 | 11.3%
37 | CCOC(=O)N1CCN(C(=O)CSCc2ccc(Br)cc2)CC1 | 1.1%
38 | CCN(CC)C(=S)SCC(=O)c1ccccc1 | 7.7%
39 | CCOC(=O)C(Cc1c(F)cccc1Cl)c1ccnc2nc(N)nn12 (centres undefined) | 64.8% (active)
40 | O=C(NC(=S)Nc1cccc2ncccc12)c1ccco1 | 7.2%
41 | CCc1ccc(OCC(=O)OCC(=O)c2ccc3c(c2)NC(=O)CO3)cc1 | 5%
42 | Cc1cccc(/C=N\Nc2nnc(-c3ccccc3)c(=O)[nH]2)c1 | 7.5%
43 | CCN(CC)S(=O)(=O)c1cccc(NC(=O)COC(=O)c2n[nH]c(=O)c3ccccc23)c1 | 53.3% (active)
44 | C=CCNC(=S)Nc1cccc2[nH]ncc12 | 52.5% (active)
45 | CCOc1cc(N2CCOCC2)c(OCC)cc1NC(C)C(=O)N1CCN(CC)CC1 (centres undefined) | 57.1% (active)
46 | Cc1ccccc1-n1c(=O)cc(N2CCCCCC2)[nH]c1=O | 62.9% (active)
47 | O=C(COc1cccc2cccnc12)NCc1cccs1 | 37.7%
48 | CN(C)S(=O)(=O)c1cc(NC(=O)Cn2ccsc2=N)ccc1Cl | -0.6%
49 | COc1ccc(N=Cc2c(O)[nH]c3ccccc23)cc1 | 1.9%
50 | O=C1NC2=C(CCc3ccccc32)C(c2ccccc2)N1 (centres undefined) | 2.3%

Row | Structure (SMILES) | inhibition
51 | CCOc1ccc(NC(=O)NC2CCOC(C)(C)C2)cc1 (centres undefined) | 11.5%
52 | Cc1ccc(NC(N)=S)cc1 | -4.6%
53 | COc1ccc(C(=O)N2CCN(Cc3cc(OC)c(O)c(OC)c3)CC2)cc1OC | 61.1% (active)
54 | CCN(CC)S(=O)(=O)c1cccc(C(=O)N/N=C/c2ccc(OC)c(O)c2)c1 | 6.1%
55 | COc1cc(N2CCCC2)c(OC)cc1C=O | 53.6% (active)
56 | O=C1C2C3C=CC(C3)C2C(=O)N1c1ccccc1OS(=O)(=O)c1ccccc1 (centres undefined) | -5%
57 | C#CCOCCOCCOCCNc1nc(N2CCN(C(=O)Cn3cc(CCCN=C(N)N)nn3)CC2)nc(N2CCN(C(=O)[C@H]([C@@H](C)CC)n3cc(CCCN=C(N)N)nn3)CC2)n1 | -53.5%
58 | Cc1ccc(C(=O)CC2(O)C(=O)N(C)c3ccccc32)s1 (centres undefined) | 9.4%
59 | COc1ccc(NC(=S)Nc2ccc(N(C)C(C)=O)cc2)cc1 | 17.5%
60 | Cc1ccsc1C1C(C#N)=C(N)N(N(C)C)C2=C1C(=O)CCC2 (centres undefined) | 15.7%
61 | COC(=O)c1cccc([N+](=O)[O-])c1CN1CCCC(C(N)=O)C1 (centres undefined) | -6.5%
62 | COc1ccc(N=Cc2oc3ccc4ccccc4c3c2O)cc1 | 13.8%
63 | CCC(=O)Nc1ccc(S(=O)(=O)NCc2ccco2)cc1 | -9.3%
64 | Cc1nnc(SCC(=O)NC2CCS(=O)(=O)C2)n1-c1ccccc1 (centres undefined) | -3.2%
65 | CCN(C(=O)CN1CCN(c2ccccc2)CC1)c1c(N)n(Cc2ccccc2)c(=O)[nH]c1=O | 7.8%
66 | CC(=O)c1ccc(N2CCN(c3ccc(C(N)=O)cc3[N+](=O)[O-])CC2)cc1 | -10.4%
67 | COc1cc(OC)cc(C(=O)NNC(=S)NCc2ccco2)c1 | -10.1%
68 | CCC(C)C(NC(=O)c1ccc(Cl)cc1Cl)C(=O)O (centres undefined) | 1.7%
69 | CCN(CC)c1ccc(/C=N/N=C(c2ccccc2)c2ccccc2)c(O)c1 | 4.8%
70 | Cc1cc(-c2[nH]nc3c2C(c2ccc(Cl)cc2)C(C#N)=C(N)O3)c(C)s1 (centres undefined) | 26.2%
71 | CN(C)c1nc(Oc2ccc(=O)[nH]n2)nc(N2CCCCC2)n1 | -0.1%
72 | COc1cc(/C=C(\C#N)c2nc3ccccc3[nH]2)c([N+](=O)[O-])cc1OCc1ccccc1 | 66.5% (active)
73 | O=C(COC(=O)[C@H](Cc1ccccc1)NC(=O)c1ccco1)NC(c1ccccc1)c1ccccc1 | 11.5%
74 | Cc1cc(C)nc(SCc2ccc(C(=O)N/N=C/c3cccc(O)c3O)cc2)n1 | 55% (active)
75 | Cc1c(Cl)cccc1NC(=O)Cn1cc(C(F)(F)F)cc(Cl)c1=O | -5.8%

Row | Structure (SMILES) | inhibition
76 | O=[N+]([O-])c1ccc2oc(C3CCCCC3)nc2c1 | 2.8%
77 | CN(C)/N=C/c1c(O)ccc2ccccc12 | 26.9%
78 | Oc1cccc2cc3cccc(O)c3c(O)c12 | -119%
79 | COC(=O)C1=C(C)OC(N)=C(C#N)C1c1ccco1 (centres undefined) | 2.9%
80 | COc1ccccc1N1CCN(Cc2ccc(OC)c(OC)c2OC)CC1 | -2.8%
81 | CCNC(=S)N(Cc1ccco1)Cc1cc2cc3c(cc2[nH]c1=O)OCCO3 | 4.6%
82 | CCC(=O)NCCNc1nc2cc(C)cc(C)c2cc1C#N | 12.8%
83 | CNc1ccc(/C=C(\C#N)c2ccccn2)cc1[N+](=O)[O-] | -3.1%
84 | COc1cc(-c2cc(N)n(S(=O)(=O)c3ccccc3)n2)cc(OC)c1OC | -2.1%
85 | COc1ccc(NC(=O)CSCc2ccc(C)cc2)cc1 | 1.9%
86 | Cc1ccc(C(=O)Nc2ccc(Br)cc2)cc1S(=O)(=O)Nc1ccccn1 | 3.7%
87 | Oc1ccccc1C1=NCCNC(C(F)(F)F)=C1 | -3.4%
88 | COc1cc(OC)cc(-c2nnc(SCc3c(F)cccc3Cl)o2)c1 | 8.3%
89 | COc1ccc(OC)c(N=c2ssnc2Cl)c1 | 67.4% (active)
90 | CCCC(=O)NCCc1nc2ccccc2n1CC(=O)c1ccccc1 | 4.9%
91 | Cn1nc(-c2ccc(Cl)cc2)nc2c(=O)n(C)c(=O)nc1-2 | 10.6%
92 | CCSc1nc2sc3c(c2c(=O)n1C1CCCCC1)CCN(C)C3 | -33.5%
93 | O=C1c2cccc3cccc(c23)C(=O)N1c1nccs1 | 8.2%
94 | CCOC(=O)c1ccccc1N/C=C1\CCCCC1=O | -11.5%
95 | O=C(Nc1cccc2c1CCCC2)c1ccncc1 | -4%
96 | Cc1cccc(NC2SC(=O)NC2=O)c1 (centres undefined) | 0.9%
97 | COc1ccc(Nc2nc(C)c(-c3ccccc3)s2)cc1 | 6.2%
98 | CCOC(=O)c1c(C)oc2c1C(=O)c1ccccc1C2=O | -16.2%
99 | CNCc1ccccc1Sc1cc(O)ccc1O | 41.3%
